In all, about 410,000 compounds went through this assay and about 6,400 (1.6%) were called active. Not shown: some 20% with an inconclusive outcome. Many of the other results were omitted from the sample, so actives are more common in it than they were. A number with no mark means an inactive call. Calls come from the whole dose curve; as a rule, active = well fitted inhibition curve with a large enough effect; inconclusive = small, poorly fitted or top-dose-only effect; inactive = no such curve, though single readings can be large or run the other way.
Molecular target: Glucagon-like peptide 1 receptor (Homo sapiens) (UniProt P43220)
Sequence (P43220 whole entry, looked up): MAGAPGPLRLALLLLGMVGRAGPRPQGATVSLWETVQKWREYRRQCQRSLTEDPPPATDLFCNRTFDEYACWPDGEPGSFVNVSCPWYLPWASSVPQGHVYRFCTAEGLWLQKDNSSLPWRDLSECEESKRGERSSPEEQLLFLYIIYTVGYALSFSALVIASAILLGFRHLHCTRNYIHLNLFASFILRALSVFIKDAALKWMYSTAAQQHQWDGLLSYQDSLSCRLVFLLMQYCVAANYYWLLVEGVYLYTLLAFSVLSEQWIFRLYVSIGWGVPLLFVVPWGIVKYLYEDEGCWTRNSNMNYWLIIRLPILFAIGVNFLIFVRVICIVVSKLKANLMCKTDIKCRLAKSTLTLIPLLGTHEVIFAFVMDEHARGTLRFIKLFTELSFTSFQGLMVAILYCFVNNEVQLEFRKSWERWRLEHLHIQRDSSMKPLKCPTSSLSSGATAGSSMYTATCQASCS
Experiment: qHTS of GLP-1 Receptor Inverse Agonists (Inhibition Mode); note: nearly all actives have a fitted effect of over 55% in size
Conditions: HEK293 GLP-1R CRE-luciferase, luminescence, 24 h, GLP-1R form is constitutively active; series mostly up to 38.3 µM; activity change, negative = inhibition: at the top concentration
Procedure, shortened: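 Constitutively active GLP-1R drives a cAMP-responsive luciferase in stably transfected HEK293 cells; test compounds are added after overnight (12 h) attachment and left 24 hr, and signal loss in luminescence marks inhibition.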
% is set by controls: 0 for no effect and ±100 for the full control effect; potency is the fitted concentration of half-maximal effect.

SMILES | activity change, negative = inhibition [%] | Potency
Nc1nonc1-n1nnc(C(=O)N/N=C/C2CCCCC2)c1-c1ccccc1 | 22.9 | 
O=C(Nc1ccccc1-c1nc2ccccc2[nH]c1=O)c1cccs1 | 42.6 | 
COc1ccccc1-c1n[nH]nc1C1=CC(=O)CC(C)(C)C1 | -11.7 | 
COC(=O)c1ccc(CN2C(=O)NC(c3ccccc3)(c3ccccc3)C2=O)o1 | -15.6 | 
Cc1ccccc1CNC(=O)c1ccc(NC(=O)N2CCCCc3ccccc32)cc1 | 2.26 | 
CC(C)C1CC2=C(C(=O)OC(C)(C)O2)C(c2ccc(F)cc2)O1 (stereo unspecified) | -19.2 | 
COc1cccc(NC(=O)N(C)C[C@@H]2Oc3ncc(Br)cc3C(=O)N([C@@H](C)CO)C[C@H]2C)c1 | 0.452 | 
O=C(C[C@H]1CC[C@H]2[C@@H](COC[C@H](O)CN2C(=O)c2ccccn2)O1)N1CCN(c2ccccc2)CC1 | 0.39 | 
Cc1ccc(C)c(C(O)c2ncc(-c3cccc4ccccc34)[nH]2)c1 (stereo unspecified) | -13.6 | 
CCN(CC)S(=O)(=O)c1ccc(Cl)c(C(=O)NC(C)C(c2cccs2)N2CCCC2)c1 (stereo unspecified) |  | 5.62 µM (active)
CC(C)CNC(=O)C1(C)CCCN1C(=O)CSc1ccccc1 (stereo unspecified) | -1.66 | 
Cc1ccc(S(=O)(=O)N(C)C)cc1NC(=O)COC(=O)c1c(C)noc1C | 2.65 | 
Cc1ccc(C)c(NC(=S)NNC(=O)c2csc(C)c2)c1 | 3.02 | 
COc1ccc(NC(=O)N(C)C[C@@H]2OCc3cn(nn3)CCCC(=O)N([C@H](C)CO)C[C@H]2C)c(OC)c1 | -5.31 | 
Cc1ccc(-c2cnc(C3CC3)o2)cc1S(=O)(=O)Nc1cccc(C)c1C | -11 | 
CN(C)C(CNC(=O)c1cccc(S(=O)(=O)Nc2ccc(Br)cc2)c1)c1ccco1 (stereo unspecified) |  | 12.6 µM (active)
O=C(NCCCN1CCOCC1)c1cc(-c2ccc(Cl)cc2)on1 | 0 | 
O=C1OC(Oc2ccc(Br)cc2)(c2ccccc2)c2ccccc21 (stereo unspecified) |  | 10 µM (active)
COc1ccc(-n2nnnc2-c2nc3ccccc3s2)cc1 | 4.89 | 
Cc1ccc(CN(CC(=O)NC2CCCCC2)C(=O)c2csnn2)cc1 | -22.4 | 
CN1CCN(c2ncc3c(n2)CC(c2ccccc2F)CC3=O)CC1 (stereo unspecified) |  | 3.98 µM (active)
Oc1c(CN2CCN(c3ccc(F)cc3)CC2)cc(Cl)c2cccnc12 |  | 2.51 µM (active)
COc1ccc2c(c1)C=CC1(O2)N(CCO)c2ccccc2C1(C)C (stereo unspecified) |  | 2.51 µM (active)
Cc1cc(C)cc(NC(=O)CSCc2cnn(-c3ccccc3)c2-n2cccc2)c1 | 0 | 
CCN([C@H](CO)C(C)C)S(=O)(=O)c1ccccc1Br | -6.5 | 
Cc1ccc(NC(=O)Cc2ccc(NC(=O)N3CCCCc4ccccc43)cc2)cc1 |  | 7.94 µM (active)

SMILES | activity change, negative = inhibition [%] | Potency
COc1ccccc1CNC(=O)c1cc(-c2cc(F)ccc2OC)n[nH]1 | -19.5 | 
NS(=O)(=O)c1ccc(CCNC(=O)c2ccc(Cl)c(S(=O)(=O)N3CCCCCC3)c2)cc1 | -24.7 | 
CC(C)Nc1ncnc2c1ncn2[C@H]1CN(Cc2ccncc2)C[C@@H](CO)O1 | 29.6 | 
CCCNC(=O)C1(C)CCN(C(=O)c2ccccc2OC(F)(F)F)C1 (stereo unspecified) | -9.35 | 
CCCn1c(C(O)c2cc(OC)ccc2OC)nc2ccccc21 (stereo unspecified) | -19.7 | 
O=C(NCc1ccncc1)c1cccc(NS(=O)(=O)c2ccc(F)c(F)c2)c1 | -12.2 | 
c1ccc(CCc2nc(-c3ccncc3)no2)cc1 | 2.26 | 
N#CC1(Nc2ccc3c4c(cccc24)CC3)CCCCC1 | -13.8 | 
COC(=O)c1ccc2nc(-c3cccc(Br)c3)c(Cc3ccc(OC)cc3C)n2c1 | -12 | 
Cc1cccc(C)c1OCC(O)CN1CCCCC1 (stereo unspecified) | -1.02 | 
COc1ccccc1N(C)S(=O)(=O)c1ccc(C(=O)NC2CCCCCC2)cc1 |  | 10 µM (active)
O=C1NC[C@H](CCCCN2CCN(CCc3ccccc3)C(=O)C2=O)N(CC2CCCCC2)C1=O | 5.24 | 
COc1c(Cl)cc(C(=O)Nc2ccc(Cl)cn2)cc1Cl | 8.31 | 
CN(Cc1ccccc1)C(=O)[C@@H]1CCCN1C(=O)[C@@H]1CCCN1C(=O)c1c(F)cccc1F | 11.3 | 
CCOC(=O)C1(C)CCCN(C(=O)c2cccc(Cl)c2)C1 (stereo unspecified) | -4.19 | 
COc1ccc(C(=O)NC(=S)Nc2ccccc2N2CCN(S(C)(=O)=O)CC2)cc1OC | 19.1 | 
COc1cc2c(cc1OC)C(Nc1ccc(S(N)(=O)=O)cc1)=NC(C)(C)C2 | 120 | 
Cc1nc2nc3c(cn2n1)C(=O)CC(c1ccccc1)C3 (stereo unspecified) | -0.051 | 
Cc1cc(C(=O)N2CCCC2(C)C(=O)O)c(C)o1 (stereo unspecified) | 25.9 | 
Oc1ccc(/C=N/Nc2ccc(C(F)(F)F)cn2)cc1O | 20.3 | 
CC(C)Cn1cc(-c2cncc3nccn23)cn1 | 12.6 | 
O=C(NCc1nnnn1-c1ccc(Cl)cc1)c1ccc([N+](=O)[O-])o1 | 12.3 | 
Oc1ccc(-c2nc3ccccc3nc2-c2ccc(O)cc2O)c(O)c1 |  | 4.47 µM (active)
O=C(c1cc2sccc2n1Cc1ccc(F)cc1)N1CCc2ccccc21 |  | 5.01 µM (active)
CCOC(=O)c1cnn2c(SC)ncnc12 | 14.2 | 

— PubChem BioAssay AID624417 (National Center for Advancing Translational Sciences (NCATS), 2012)
